Data taken from PubChem BioAssay AID2254 (The Scripps Research Institute Molecular Screening Center, 2010).

assay: human RBBP9 inhibitor potency, late-stage follow-up, biochemical, gel-based ABPP, IC50 (AID 2254); details: fluorophosphonate probe labeling of RBBP9; call rule not given here

IC50, inactive:
C/C(=N\OC(=O)C1CCCCC1)c1nccs1 > 100 µM
CC1=CC(=NOC(=O)/C=C/c2ccccc2)C=C(C)C1=O > 100 µM
C/C(=N\OC(=O)c1ccc(Cl)cc1)c1nccs1 > 100 µM
C/C(=N\OC(=O)c1ccc(F)cc1)c1nccs1 > 100 µM
COc1ccc(C(=O)ON=C2C=C(C)C(=O)C(C)=C2)cc1 > 100 µM
C/C(=N\OC(=O)c1ccccc1)c1nccs1 > 100 µM
COc1ccc(C(=O)O/N=C(\C)c2nccs2)cc1 > 100 µM
